The full ranking holds about 25,000 sequences; the median of “ln(normalized median fluorescence intensity)” is about 7.1, and the highest 2% start at about 10. The sample holds the highest values, similar sequences and a random draw of the others, so the mix is not that of the screen.
Each sequence was assayed on PfSIP2 AP2 domain 1 (GST-tagged) (assay: gcPBM binding intensity (ln(normalized median fluorescence intensity)); higher = stronger DNA binding).
Outline: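 Binding intensity values are the highest Masliner-normalised natural-log median intensity among replicate spots of either probe orientation. The binding step lasted 1 h in 1× PBS with 1% milk, 0.2 mg/ml BSA, 0.5% salmon testes DNA and 0.03% Triton X-100, using GST-tagged P. falciparum DNA-binding domains expressed in E. coli on an Agilent 4 × 180k array of primer-extended double-stranded 36-bp intergenic genomic probes plus negative controls. Alexa488 anti-GST antibody and a 488 nm scan detected bound protein.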
For “GAAATGTGATAATATACACACACGCATATATATATA [CACACA_site4332]”, the “gcPBM binding intensity (ln)” value was 9.04.
For “TTTTTTAAATATATGGTGCATAGAAAGATATTATAC [GTGCAC_site9984]”, the “gcPBM binding intensity (ln)” value was 10.
In the case of “TATATATATATATAATGTACTTATATTTTTTTGAGG [XGTACX_site2638]”, the “gcPBM binding intensity (ln)” value is reported as 9.46.
For TATATATAAATATATGTGCACTTTTTATATTTATAT, the “gcPBM binding intensity (ln)” value was 10.6.
“TTTTTGTATCCTTTTAATATTAAATAAAAGGAATGT [CACACA_negctrl_site1468]” was tested, and the “gcPBM binding intensity (ln)” value was 7.02.
“TTATTTTTATATTTCACACACATATACTTTTACATA [CACACA_site4097]” was tested, and the “gcPBM binding intensity (ln)” value was 7.28.
With “AAATATTTGTGTGGTTGTACTATAATGATAAAAATA [XGTACX_site7703]” the “gcPBM binding intensity (ln)” value was 7.27.
With “AATAATAATAGAAACACACACACATTTTTAAGAATA [CACACA_site6692]” the “gcPBM binding intensity (ln)” value was 6.74.
In the case of “AGTACATTTTTGTGTGTGCACTAATATTATATACTT [GTGCAC_site9568]”, the “gcPBM binding intensity (ln)” value is reported as 10.3.
“ATATTAACTATCATAACACACACAGTAGACATATTT [CACACA_site6941]” was tested, and the “gcPBM binding intensity (ln)” value was 6.99.
With CATAAATAAGCTTTAGTGCATTATATTTAAATTTTT the “gcPBM binding intensity (ln)” value was 7.29.
In the case of “CTTTGGTTATAACACACATGCACACGTAAATAAATA [TGCATGCA_site976]”, the “gcPBM binding intensity (ln)” value is reported as 7.63.
“AAAAAAAAAAGAAACACACACATTTGTCTATAATAT [CACACA_site7063]” was tested, and the “gcPBM binding intensity (ln)” value was 6.8.
For “GGACATTTTTATAAGGTGCACGGTTTTGATATTACT [GTGCAC_site9892]”, the “gcPBM binding intensity (ln)” value was 11.1.
With “ATGTATATAATATTATGTACATATATGAAATATTTT [XGTACX_site8168]” the “gcPBM binding intensity (ln)” value was 7.02.
In the case of “AAAATAAAAAATTAATGTACTTAGAATTGTCACTAA [XGTACX_site1346]”, the “gcPBM binding intensity (ln)” value is reported as 6.79.
TTGTTCTTTTGAAAGGTGCAAAAGAAAAATAATTAA was tested, and the “gcPBM binding intensity (ln)” value was 11.2.
“ATATATATTATATAGTGTACCTATGTATAATAATAT [XGTACX_site1683]” was tested, and the “gcPBM binding intensity (ln)” value was 7.16.
TTTTTGTTATTTTTAGTGCACATTTAAGGGTGTATT was tested, and the “gcPBM binding intensity (ln)” value was 10.4.
With “TATATATAATTCATACATTTTAAATATATTTATTTA [CACACA_negctrl_site840]” the “gcPBM binding intensity (ln)” value was 7.01.
For “TTTTTGTAAAATAAACGTACAAAACAATTGTTCATT [XGTACX_site6537]”, the “gcPBM binding intensity (ln)” value was 6.94.
With “ATTGTGGCAATATATTGTACATGTAATATAAATATA [XGTACX_site5415]” the “gcPBM binding intensity (ln)” value was 7.06.
For “TATTTTAACATTAGGTGTACATACAAAAATAAAAAT [XGTACX_site8577]”, the “gcPBM binding intensity (ln)” value was 7.37.
For “TATAATGTATGTAGTGCACACCTCTATAATATATTA [CACACA_site8560]”, the “gcPBM binding intensity (ln)” value was 10.3.
For “TTTTTATTACATAATTAAAAAAAATAATAAAATAAA [XGTACX_negctrl_site249]”, the “gcPBM binding intensity (ln)” value was 6.8.
TACAGTTCAATGAAGGTGCAATTAATATATAAAATA was tested, and the “gcPBM binding intensity (ln)” value was 10.2.
For TAATAAATGTTATTAGTGCATAATAGATAATATATT, the “gcPBM binding intensity (ln)” value was 8.29.
With “TAAAAGATAAAATATGCATGTGTAATTTTTTTTTTT [TGCATGCA_site955]” the “gcPBM binding intensity (ln)” value was 6.79.
With “AAATTTAACAACTTCAAACACACAATATATATATAT [CACACA_site2092]” the “gcPBM binding intensity (ln)” value was 8.91.
“ATATCAAATAATTTAGTGCACTTTTTTTTTTCTTTT [GTGCAC_site9629]” was tested, and the “gcPBM binding intensity (ln)” value was 10.4.
In the case of ACTAATAACAAAAGCTTGCACTTTTTTTTTCCTAAT, the “gcPBM binding intensity (ln)” value is reported as 7.82.
For “TAATAAAAAAAGTGCACACACATAATATTTATATAT [CACACA_site7548]”, the “gcPBM binding intensity (ln)” value was 10.7.
With “TTTTTTTTTTTTTTTGTGCACAATTATTTCAATTTT [GTGCAC_site9884]” the “gcPBM binding intensity (ln)” value was 8.88.
“TAATATAAAGGAAAAGAAAAGAAAAGAATATACAAT [CACACA_negctrl_site1369]” was tested, and the “gcPBM binding intensity (ln)” value was 6.69.
In the case of TATGTTTTATATAAGATGCACTTTTGTTATGCTTCA, the “gcPBM binding intensity (ln)” value is reported as 8.55.
For “ATATATATATATAATAAACACACAAATAGATATAAC [CACACA_site9234]”, the “gcPBM binding intensity (ln)” value was 9.02.
“TTTATGAAACAGTGCACACATAAAAATATATACATA [CACACA_site2992]” was tested, and the “gcPBM binding intensity (ln)” value was 11.
In the case of “TAGAAAAACATTACGTGTACCAAACATCCTAGCAAC [XGTACX_site4888]”, the “gcPBM binding intensity (ln)” value is reported as 7.19.
For “AATCAAAGCCCACATACACACACATATATATATATA [CACACA_site7987]”, the “gcPBM binding intensity (ln)” value was 9.39.
In the case of ATAATTTCATAATACGTGCACATAATATATAAAAAA, the “gcPBM binding intensity (ln)” value is reported as 10.5.
“AATTTGAAATATGTGGTGCAGTTATATAATATGTTT [GTGCAC_site9885]” was tested, and the “gcPBM binding intensity (ln)” value was 10.3.
In the case of “AGAAAAATAAACAAATGTACAAATTATTACTATATA [XGTACX_site1087]”, the “gcPBM binding intensity (ln)” value is reported as 6.8.
In the case of AAATTATGCATCGAGGTGCGTCTTAAAATATAGTGG, the “gcPBM binding intensity (ln)” value is reported as 10.3.
With “GTAGATATTTATTGAGTGCATGTTATAAAGGGAAAA [GTGCAC_site9481]” the “gcPBM binding intensity (ln)” value was 9.62.
ATTTATTTTAAATAAGTGCAAAATGGTTATAAATAA was tested, and the “gcPBM binding intensity (ln)” value was 8.23.
With “TTATAAATATAATTTTGTACATATATATATATATAC [XGTACX_site5064]” the “gcPBM binding intensity (ln)” value was 7.39.
“TATCCCCTTGTCCATATTAATTGTGACATCATATAT [XGTACX_negctrl_site9]” was tested, and the “gcPBM binding intensity (ln)” value was 7.09.
